Mcl1-Bid inh – disrupts binding of human Mcl-1 to Bid peptide | TR-FRET Mcl-1/Bid-Dy647 peptide binding, 1536-well | inhibition, % at 21.7 µM | 220,000 compounds, 0.97% hits;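 active = compounds that cut the binding signal by more than half at the single screening dose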;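 note: His-tagged Mcl-1 with europium anti-His antibody binding Bid BH3 peptide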
Target sequence (Q07820 whole entry, looked up): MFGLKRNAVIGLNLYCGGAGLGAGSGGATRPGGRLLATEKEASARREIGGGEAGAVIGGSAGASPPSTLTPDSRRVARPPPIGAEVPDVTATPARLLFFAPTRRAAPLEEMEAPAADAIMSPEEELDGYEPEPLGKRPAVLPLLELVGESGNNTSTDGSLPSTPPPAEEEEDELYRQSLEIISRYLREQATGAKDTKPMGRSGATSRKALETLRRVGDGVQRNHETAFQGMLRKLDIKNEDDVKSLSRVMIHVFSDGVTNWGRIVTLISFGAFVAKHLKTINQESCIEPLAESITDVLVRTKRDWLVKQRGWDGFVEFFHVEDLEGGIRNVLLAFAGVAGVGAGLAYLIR
eIF4E-4G inh – inhibitors of eIF4E and eIF4G interaction in translation initiation; P63073+Q04637; inhibition, % at 21.7 µM; TR-FRET eIF4E-eIF4GI(517-606) binding, 2 h; 220,000 compounds, 0.37% hits; AID 782;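 active = inhibition above about 30%, limit read from the data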
14-3-3 Bad inh – disrupts binding of bovine 14-3-3 zeta to phospho-Bad peptide; P63103; TR-FRET 14-3-3zeta/Dy647-pBad peptide displacement, 1 h; inhibition, % at 21.7 µM; 220,000 compounds, 0.71% hits; AID 781;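 active = inhibition above about 70%, limit read from the data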
Target sequence (P63103 whole entry, looked up): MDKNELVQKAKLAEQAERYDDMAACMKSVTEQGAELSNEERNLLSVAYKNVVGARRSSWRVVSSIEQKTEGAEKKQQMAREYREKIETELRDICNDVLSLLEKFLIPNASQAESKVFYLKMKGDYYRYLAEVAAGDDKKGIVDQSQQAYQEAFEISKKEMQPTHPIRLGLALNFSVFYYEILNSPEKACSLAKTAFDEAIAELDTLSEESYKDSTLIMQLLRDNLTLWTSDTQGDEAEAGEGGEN
Hck Nef HTS – human Hck-Nef kinase inhibition; P08631; Recombinant Hck-YEEI plus Nef, Z-Lyte FRET kinase assay; inhibition, % at 20 µM; 220,000 compounds, 0.68% hits; AID 463187;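 active = Hck-Nef kinase inhibition above about 50%, limit read from the data; inactive = inhibition below that limit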
Mcl1 Noxa PPI – disrupts binding of human Mcl-1 to Noxa peptide | Q07820 | TR-FRET Mcl-1/Noxa peptide binding, 2 h | inhibition, % at 21.7 µM | 220,000 compounds, 1.5% hits;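 active = compounds that cut the protein-peptide binding signal by more than 50% relative to plate controls in a single-dose test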;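 note: His-tagged Mcl-1 with rhodamine Noxa BH3 peptide and terbium anti-His antibody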
Bim-Mcl-1 – human Bim-Mcl-1 interaction inhibition | Bead-based flow cytometry, Bim peptide-Mcl-1 binding | inhibition, % at 10 µM | 190,000 compounds, 0.1% hits | Q07820; in the data active = inhibition above about 40%
Hits are given with their value; 0 = inactive; - = not tested or not shown; [ ] = another dose, or the depositor's remark. Shown are actives, neighbours in structure and some others; about 3.5% of the full set was active somewhere.

SMILES	Mcl1-Bid inh	eIF4E-4G inh	14-3-3 Bad inh	Hck Nef HTS	Mcl1 Noxa PPI	Bim-Mcl-1
O=C(CN1C(=O)/C(=C\c2ccc(F)cc2)Oc2ccccc21)N1CCN(c2ccccn2)CC1	0	0	0	0	0	0
CC1=[N+]([O-])C(C)(C)N(O)C1(C)C	0	0	0	0	0	-
COc1cccc2c(=O)c(C/C=C(/C)Cl)c(C)[nH]c12	92	0	0	0	0	0
Oc1cccc2cc3cccc(O)c3c(O)c12	0	0	0	0	97.3	0
Cc1nc2ccc(C(=O)O)cc2c2c1CC(C)S2 (stereo unspecified)	0	0	0	0	51.0	0
O=C(NCc1ccco1)c1c2c(nc3ccccc13)CCC2	0	-	-	0	102	0
CCOC(=O)C1=NOC(CNc2ncc(C(F)(F)F)cc2Cl)C1 (stereo unspecified)	0	0	0	0	0	0
O=[N+]([O-])c1ccc(Cl)c(/C=N/n2c(-c3cccnc3)n[nH]c2=S)c1	0	0	0	0	57.6	0
COc1ccc(OC)c(Nc2nc(-c3sc(NC(=O)c4ccccc4)nc3C)cs2)c1	0	0	0	0	0	0
O=C(Nc1ccccc1)c1sc(N2CCOCC2)nc1-c1ccccc1	0	0	0	0	0	0
OC(c1ccc2c(c1)OCO2)c1nccc2ccccc12 (stereo unspecified)	0	0	0	0	0	0
O=[N+]([O-])c1ccc(NC(=S)NCCc2ccc(Cl)cc2)cc1	94	0	0	0	0	0
CC(N=C1NC(C)(C)Cc2ccccc21)C(=O)O (stereo unspecified)	0	0	91	0	0	0
O=C(CN1C(=O)/C(=C\C=C\c2ccccc2)SC1=S)Nc1ccc(F)cc1	0	0	0	0	0	0
Cc1ccc(-n2nc3cc(C)c(N)cc3n2)cc1	0	0	0	0	90	0
CC(=O)OCC(OC(C)=O)C(OC(C)=O)C(OC(C)=O)C(=O)Nc1ccccc1 (stereo unspecified)	0	0	0	0	0	0
CC(=O)Nc1sc(N/N=C\c2ccco2)nc1-c1cccs1	0	0	0	0	74	0
Cc1ccc2nc(-c3ccccc3)c(-c3ccccc3)nc2c1	0	0	0	0	0	0
COc1ccc(NC(=S)NN2C(C)CCCC2C)cc1 (stereo unspecified)	0	0	0	0	52	0
O=C(/C=C/c1ccc(O)c(O)c1)O[C@H](Cc1ccc(O)c(O)c1)C(=O)O	0	0	0	52	93	-
CCCCC(=O)Nc1cccc(C(=O)N/N=C/c2ccc(OC)cc2OC)c1	0	0	0	0	0	0
N#CC(C#N)=C1C=CC=CN1/C(=C\c1ccccc1Cl)C(=O)c1ccccc1	0	0	0	0	64.0	0
CCc1ccccc1NC(=S)N1CCC(C(=O)c2ccc(F)cc2)CC1	0	0	0	0	0	0
Cn1c(-c2ccc(F)cc2)cnc1NCc1ccc(F)cc1	0	0	80	0	0	0
CCOC(=O)C1=NN(C(=O)COc2ccccc2)C(O)(c2ccc(Br)cc2)C1 (stereo unspecified)	0	0	0	0	0	0
SMILES	Mcl1-Bid inh	eIF4E-4G inh	14-3-3 Bad inh	Hck Nef HTS	Mcl1 Noxa PPI	Bim-Mcl-1
CCc1ccc(S(=O)(=O)Nc2ccc(-c3nc4cccnc4s3)cc2)s1	0	0	0	0	0	0
Cc1ccc2c(c1)c(C1=NC(=S)NC1=O)c(O)n2C	0	0	0	0	55	0
COc1ccc(Cn2c(=O)[nH]c3cc(C(=O)NCc4ccc5c(c4)OCO5)ccc3c2=O)cc1	56.3	0	0	0	0	0
O=C(COC(=O)c1ccc(Cl)cc1O)NCCN1C(=O)CSC1=O	0	0	96.9	0	0	-
Cc1cc(NC(=O)/C=C/c2ccccc2Cl)no1	0	0	0	0	0	0
CCOc1ccccc1Nc1nc(-c2sc(NC(=O)c3ccc([N+](=O)[O-])cc3)nc2C)cs1	96	0	0	0	86	0
N=c1c(C(=O)NCc2ccc3c(c2)OCO3)cc2c(=O)n3ccccc3nc2n1Cc1cccnc1	0	0	0	0	74.1	0
CCOCCCNC(=O)C(NC(=O)c1ccc(NC(C)=O)cc1)c1ccccc1 (stereo unspecified)	0	0	73	0	0	0
CCCCN(C(C)=O)c1c(N)n(CCC)c(=O)n(CC(=O)Nc2cc(Cl)cc(Cl)c2)c1=O	0	0	0	0	0	0
Cc1c(Br)c(O)c(Br)c2sc(=O)oc12	0	0	0	0	51	-
CCN1CCN(CCNC(=O)c2ccc(/C=C3/Sc4ccccc4N(Cc4ccccc4C)C3=O)cc2)CC1	0	0	70.3	0	0	0
O=C(Cc1cccs1)N/N=C/c1ccco1	0	0	0	0	0	0
CCOc1ccccc1Nc1nnc(Cc2ccccc2Cl)c(=O)[nH]1	52.5	0	0	0	0	0
O=C(N[C@H](C(=O)O)c1ccccc1)C1CCC(Cn2nnc3ccccc3c2=O)CC1 (stereo partly specified)	0	0	0	0	0	-
C=CCc1ccccc1OCCNCCCOC	84.3	0	0	0	0	0
CC(C)NC(=O)c1cc(-c2cccs2)on1	0	0	70.8	0	0	0
Cn1c(=O)[nH]c(=O)c2c1nc(N1CCOCC1)n2CCc1ccccc1	0	0	0	0	0	0
Cc1nc2cc(C(=O)O)ccc2s1	0	-	-	0	0	0
O=C1SC(c2ccccc2)=N/C1=C/c1ccco1	0	0	0	0	0	0
CC(C)(C)OC(=O)N1CCCC1C(=O)NCCc1ccccc1 (stereo unspecified)	0	0	0	0	0	0
CCOC(=O)c1c(NC(=O)COC(=O)c2ccccn2)sc2c1CCC2	0	0	0	0	0	0
c1ccc(C2CC(c3cccs3)Nc3nnnn32)cc1 (stereo unspecified)	0	0	0	0	0	0
CCOc1ccccc1NC(=O)CN(C)S(=O)(=O)c1cccc2nsnc12	88	0	0	0	0	0
CN(C)C(=O)CSc1nnc(Cc2ccc([N+](=O)[O-])cc2)o1	0	0	0	0	0	0
CCNc1nc(NCC)nc(N/N=C/c2ccc(OC)cc2)n1	0	0	0	0	0	-
SMILES	Mcl1-Bid inh	eIF4E-4G inh	14-3-3 Bad inh	Hck Nef HTS	Mcl1 Noxa PPI	Bim-Mcl-1
Cc1ccc(Cl)cc1NC(=O)N(C)CCO	0	0	0	0	0	-
CCOC(=O)c1c(CSc2ccsc2)n(C)c2cc(Br)c(O)c(CN(C)C)c12	0	0	0	0	60	-
O=C(NNC(=O)c1cc(O)c(O)c(O)c1)NC1CCCCC1	0	0	0	0	-	0
Cc1csc(NC(=O)CSc2nc3sc(C)c(C)c3c(=O)[nH]2)n1	63	0	0	0	0	0
CC(C)CNC(=O)COC(=O)c1n[nH]c2ccccc12	0	0	0	0	0	0
c1ccc(-c2oc3ncnc(NCCCn4ccnc4)c3c2-c2ccccc2)cc1	0	0	0	0	0	0
